Assay results from PubChem BioAssay (NCATS).
Results filed as inconclusive are left out. Values without a mark were called inactive. Calls of active or inactive are those of the source. Calls follow the shape of the dose curve; as a rule, active = well fitted inhibition curve with a large enough effect; inconclusive = small, poorly fitted or top-dose-only effect; inactive = flat fitted curve, though single readings scatter.

Test system: KB-3-1
Experiment: Cytotoxic Profiling of Annotated Libraries Using Quantitative High-Throughput Screening (AID 1296008); also: nearly all actives have a fitted effect of over 60% in size
Conditions: Five cell lines viability, CellTiter-Glo ATP luminescence, 48-72 h; max response: active compounds read low
Summary of the method: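 Cytotoxicity was measured as CellTiter-Glo ATP luminescence, read after 10 min at room temperature. Compound treatment of the cells lasted 48 or 72 hr at 37 degrees Celsius in a qHTS format.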
% is scaled to controls: 0 for no effect and ±100 for the full control effect.

**Q.** How did the max response turn out when CC[C@@H]1[C@H]2CCCCN3C(=O)C[C@H]([C@@H]4[C@H]1OC(=O)[C@H]4C)[C@@H]23 was run?
**A.** The max response was -6.87%.

**Q.** Oc1ccc2c(-c3c(-c4ccccn4)nn4c3CCC4)ccnc2c1 was tested. Which max response did it give?
**A.** The max response was -4.91%.

**Q.** With CC1(C)CCCC2(C)c3c4c(c(=O)oc(=O)c3=CCC12)=CCC1C(C)(C)CCCC41C (configuration not stated) as the compound, how does the outcome read?
**A.** Its outcome is “inactive”.

**Q.** For C[C@H]1[C@H](C)CC[C@]2(C(=O)O)CC[C@]3(C(=O)O)C(=CCC4[C@@]5(C)CC[C@H](O[C@@H]6O[C@@H](C)[C@H](O)[C@@H](O)[C@H]6O)C(C)(C)C5CC[C@]43C)[C@H]12 (some centres not stated), which max response is on record?
**A.** The max response was -0.753%.

**Q.** For CCC(C)C(=O)O[C@H]1C[C@](C)(O)[C@]23OC(C)(C)[C@H](C[C@H](OC(=O)c4ccccc4)[C@]2(COC(C)=O)[C@H]1OC(=O)C(C)CC)[C@H]3OC(C)=O (some centres not stated), which outcome is on record?
**A.** Its outcome is “inactive”.

**Q.** For CC(C)=C1CC2C(CCC2(C)O)C(C)(O)CC1=O (configuration not stated), which outcome is on record?
**A.** Its outcome is “inactive”.

**Q.** CC(=O)c1[nH]cc(CCC(=O)O)c1CC(=O)O was tested. Which outcome did it give?
**A.** The outcome was “inactive”.

**Q.** With CC(=O)O[C@@H]1[C@@H](O)[C@H](C)O[C@@H](O[C@H]2[C@@H]3C=CO[C@@H](O[C@@H]4O[C@H](CO)[C@@H](O)[C@H](O)[C@H]4OC(C)=O)[C@@H]3[C@@]3(CO)O[C@@H]23)[C@@H]1OC(=O)/C=C/c1ccc(O)cc1 as the compound, how does the outcome read?
**A.** The outcome was “inactive”.

**Q.** With CC(=O)OC1C(O)C(C)(O)C(/C=C/C(=O)O)C2(C)CCCC(C)(C)C12 (configuration not stated) as the compound, how does the max response read?
**A.** The max response was 6.25%.

**Q.** For C=C(CO)C(=O)O[C@H]1C[C@@]23O[C@@H]2CC/C(=C/[C@H]2OC(=O)C(=C)[C@H]12)CO[C@H]3O, which outcome is on record?
**A.** Its outcome is “inactive”.

**Q.** With CC(C)C1CCC(CO)=CC1/C=C(\CO)C(=O)OCC1(O)CCC(C(C)C)C2C=C(C(=O)O)COC(=O)C21 (configuration not stated) as the compound, how does the outcome read?
**A.** The outcome was “inactive”.

**Q.** O=C(/C=C/c1ccc(O)cc1)OC[C@@]1(O)C=C[C@@H]2C(C(=O)O)=CO[C@@H](O[C@@H]3O[C@H](CO)[C@@H](O)[C@H](O)[C@H]3O)[C@@H]21 was tested. Which outcome did it give?
**A.** The outcome was “inactive”.

**Q.** Which max response does the source give for C=C1C(=O)O[C@@H]2/C=C(\C)CC/C=C(\C(=O)O[C@@H]3O[C@H](CO)[C@@H](O)[C@H](O)[C@H]3O)CC[C@@H]12 here?
**A.** Its max response is -8.71%.

**Q.** Which max response does the source give for C=C[C@H]1[C@H](O[C@@H]2O[C@H](CO)[C@@H](O)[C@H](OC(=O)/C=C/c3ccc(O)c(OC)c3)[C@H]2O)OC=C2C(=O)OCC[C@]21O here?
**A.** Its max response is 6.87%.

**Q.** How did the max response turn out when C[C@@H]1O[C@@H](O[C@H]2[C@H](OC(=O)[C@]34CCC(C)(C)C[C@H]3C3=CCC5[C@@]6(C)CC[C@H](O[C@@H]7O[C@H](CO[C@@H]8OC[C@H](O)[C@H](O)[C@H]8O)[C@@H](O)[C@H](O)[C@H]7O)C(C)(C)C6CC[C@@]5(C)[C@]3(C)C[C@H]4O)OC[C@@H](O)[C@@H]2O)[C@H](O)[C@H](O[C@@H]2OC[C@](O)(CO)[C@H]2O)[C@H]1O[C@@H]1OC[C@H](O)[C@H](O[C@@H]2OC[C@@H](O)[C@H](O)[C@H]2O)[C@H]1O (some centres not stated) was run?
**A.** The max response was 6%.

**Q.** For C=CCc1ccc(O[C@@H]2O[C@H](CO)[C@@H](O)[C@H](O)[C@H]2O)c(O[C@@H]2O[C@H](CO)[C@@H](O)[C@H](O)[C@H]2O)c1, which outcome is on record?
**A.** Its outcome is “inactive”.

**Q.** C=C1CC2C(C)(CCC(=O)O)C(C(C)(C)O)CCC2(C)C2(C(=O)OC)C(=O)C(C)(O)C(=O)C12C (configuration not stated) was tested. Which max response did it give?
**A.** The max response was 1.2%.

**Q.** CC[C@H](C)[C@H](NC(=O)[C@H](Cc1ccc(O)cc1)NC(=O)[C@@H](N)C(C)C)C(=O)N[C@@H](Cc1cnc[nH]1)C(=O)N1CCC[C@H]1C(=O)N[C@@H](Cc1ccccc1)C(=O)O was tested. Which outcome did it give?
**A.** Its outcome is “inactive”.

**Q.** For CC(=O)O[C@@H](C[C@@H]1C=C(C)C(=O)O1)[C@H](C)[C@H]1CCC2[C@@]3(C)CC[C@H](O[C@@H]4O[C@H](CO)[C@@H](O)[C@H](O)[C@H]4O[C@@H]4O[C@@H](C)[C@H](O)[C@@H](O)[C@H]4O)C(C)(C)C3CC[C@@]2(C)[C@@]12COC(=O)C2 (some centres not stated), which max response is on record?
**A.** Its max response is 1.23%.

**Q.** For C/C=C1\[C@H](O[C@@H]2O[C@H](CO)[C@@H](O)[C@H](O)[C@H]2O)OC=C(C(=O)OCCc2ccc(O)cc2)[C@H]1CC(=O)OCCc1ccc(O)cc1, which max response is on record?
**A.** The max response was -0.75%.

**Q.** With C=C1CC/C=C(/CO)C(=O)C[C@@H]2[C@@H]1C[C@@]2(C)COC(C)=O as the compound, how does the max response read?
**A.** The max response was 5.17%.

**Q.** For C=C1CC[C@@H]2[C@](C)(CO)[C@H](O[C@@H]3O[C@H](CO)[C@@H](O)[C@H](O)[C@H]3O)CC[C@@]2(C)[C@@H]1C/C=C1/C(=O)OC[C@H]1O, which max response is on record?
**A.** Its max response is -0.713%.
